Residue numbers refer to the chain shown, from its start.

Assay in all cases: yeast three-hybrid, YBZ-1, SC-Leu-His + 0.5 mM 3-AT, 4 days
What all share (conditions): tags: N-Gal4 AD-HA kept; label: inside an RPR1-promoter hybrid RNA with tandem MS2 sites; ssRNA

The target in one assay is T1, PUM1 PUF domain R6-FWR (Homo sapiens, UniProt Q14671 828-1176, N1043F;Y1044W;Q1047R).
T1 sequence: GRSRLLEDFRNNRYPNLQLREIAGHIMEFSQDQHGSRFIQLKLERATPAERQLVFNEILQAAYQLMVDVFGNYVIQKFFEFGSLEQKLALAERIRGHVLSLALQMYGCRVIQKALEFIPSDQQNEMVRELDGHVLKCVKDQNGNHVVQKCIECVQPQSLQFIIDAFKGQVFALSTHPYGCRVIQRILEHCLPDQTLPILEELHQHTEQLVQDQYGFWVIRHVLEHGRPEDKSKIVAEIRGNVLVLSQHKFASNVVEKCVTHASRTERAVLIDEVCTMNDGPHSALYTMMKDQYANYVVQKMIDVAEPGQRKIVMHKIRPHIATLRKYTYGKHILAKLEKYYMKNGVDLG
In a few lines:
(§1)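 The interaction score is the log change in how often each variant appears, from input to selection. Frequencies came from PCR-amplified, Illumina-sequenced repeat regions of Pumilio-1 PUF domain libraries grown in strain YBZ-1 (LexA–MS2 coat fusion, HIS3 reporter) alongside matching RNA elements. Input plates were SC-Leu and selection plates were SC-Leu-His + 0.5 mM 3-AT, each for four days, and the log2 calculation used a pseudocount of 1 where a variant was absent.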

The target in the next assay is PUM1 PUF domain R3-SSK (Homo sapiens, UniProt Q14671 828-1176, C935S;R936S;Q939K). In a few lines:
as §1

For the next assay, the target named is PUM1 PUF domain R7-RPC (Homo sapiens, UniProt Q14671 828-1176, S1079R;N1080P;E1083C). In a few lines:
as §1

In another assay the target is PUM1 PUF domain R7-RGH (Homo sapiens, UniProt Q14671 828-1176, S1079R;N1080G;E1083H). In a few lines:
as §1

For another assay, the target named is T2, PUM1 PUF domain R6-HYR (Homo sapiens, UniProt Q14671 828-1176, N1043H;Q1047R).
T2 sequence: T1 sequence with F216H, W217Y
In a few lines: as §1

The next assay concerns the target PUM1 PUF domain R8-RRG (Homo sapiens, UniProt Q14671 828-1176, N1122R;Y1123R;Q1126G). In a few lines:
as §1

For a further assay, the target named is PUM1 PUF domain R3-TRL (Homo sapiens, UniProt Q14671 828-1176, C935T;Q939L). Summed up: as §1
The target in a further assay is PUM1 PUF domain R8-NWK (Homo sapiens, UniProt Q14671 828-1176, Y1123W;Q1126K). In a few lines:
as §1

The next assay concerns the target PUM1 PUF domain R5-QNS (Homo sapiens, UniProt Q14671 828-1176, C1007Q;R1008N;Q1011S). In a few lines:
as §1

A further assay addresses PUM1 PUF domain R1-RVI (Homo sapiens, UniProt Q14671 828-1176, S863R;R864V;Q867I). In a few lines: as §1

In the case of “GGCUAGAACUAGUGGAUCCCCCGGCGCCCGGCGGCUCGAGCCCGGGUAAGUGAAAAUAGUCUGCAUGCCGCCGGGCGCCAUGCCUGCAGGUCGACUCUAGAAAACAUG”, in the assay with PUM1 PUF domain R6-FWR, the binding signal is 4.17 log2 enrichment (interaction score). “GGCUAGAACUAGUGGAUCCCCCGGCGCCCGGCGGCUCGAGCCCGGGUAAGUGUAAGUAGUCUGCAUGCCGCCGGGCGCCAUGCCUGCAGGUCGACUCUAGAAAACAUG”: the binding signal with PUM1 PUF domain R3-SSK is 2.38 log2 enrichment (interaction score).

For the sequence “GGCUAGAACUAGUGGAUCCCCCGGCGCCCGGCGGCUCGAGCCCGGGUAAGUUUAAAUAGUCUGCAUGCCGCCGGGCGCCAUGCCUGCAGGUCGACUCUAGAAAACAUG”, the binding signal is 3.97 log2 enrichment (interaction score) with PUM1 PUF domain R7-RPC and 3.07 log2 enrichment (interaction score) in the assay with PUM1 PUF domain R7-RGH. Take “GGCUAGAACUAGUGGAUCCCCCGGCGCCCGGCGGCUCGAGCCCGGGUAAGUGUAAAUAGUCUGCAUGCCGCCGGGCGCCAUGCCUGCAGGUCGACUCUAGAAAACAUG”: the binding signal in the assay with PUM1 PUF domain R6-HYR is 5.76 log2 enrichment (interaction score); with PUM1 PUF domain R6-FWR, 5.25 log2 enrichment (interaction score); with PUM1 PUF domain R8-RRG, 1.3 log2 enrichment (interaction score); in the assay with PUM1 PUF domain R3-TRL, 2.97 log2 enrichment (interaction score).

Take “GGCUAGAACUAGUGGAUCCCCCGGCGCCCGGCGGCUCGAGCCCGGGUAAGCGUAAAUAGUCUGCAUGCCGCCGGGCGCCAUGCCUGCAGGUCGACUCUAGAAAACAUG”: the binding signal was 2.76 log2 enrichment (interaction score) in the assay with PUM1 PUF domain R8-RRG and 4.45 log2 enrichment (interaction score) in the assay with PUM1 PUF domain R8-NWK. In the case of “GGCUAGAACUAGUGGAUCCCCCGGCGCCCGGCGGCUCGAGCCCGGGUAAGUGUUAAUAGUCUGCAUGCCGCCGGGCGCCAUGCCUGCAGGUCGACUCUAGAAAACAUG”, in the assay with PUM1 PUF domain R5-QNS, the binding signal was 3.13 log2 enrichment (interaction score). Regarding “GGCUAGAACUAGUGGAUCCCCCGGCGCCCGGCGGCUCGAGCCCGGGUAAGUGUAAAUCGUCUGCAUGCCGCCGGGCGCCAUGCCUGCAGGUCGACUCUAGAAAACAUG”, the binding signal with PUM1 PUF domain R1-RVI was 2.84 log2 enrichment (interaction score). Same read-out and setting: next, “GGCUAGAACUAGUGGAUCCCCCGGCGCCCGGCGGCUCGAGCCCGGGUAAGUGUAAAUUGUCUGCAUGCCGCCGGGCGCCAUGCCUGCAGGUCGACUCUAGAAAACAUG”: 2.56 log2 enrichment (interaction score). Regarding “GGCUAGAACUAGUGGAUCCCCCGGCGCCCGGCGGCUCGAGCCCGGGUAAGUGUAAUUAGUCUGCAUGCCGCCGGGCGCCAUGCCUGCAGGUCGACUCUAGAAAACAUG”, the results for the binding signal with PUM1 PUF domain R3-SSK and with PUM1 PUF domain R3-TRL were 2.9 log2 enrichment (interaction score) and 0.95 log2 enrichment (interaction score), respectively. For “GGCUAGAACUAGUGGAUCCCCCGGCGCCCGGCGGCUCGAGCCCGGGUAAGUCUAAAUAGUCUGCAUGCCGCCGGGCGCCAUGCCUGCAGGUCGACUCUAGAAAACAUG”, the binding signal is 0.8 log2 enrichment (interaction score) in the assay with PUM1 PUF domain R7-RPC and 1.99 log2 enrichment (interaction score) with PUM1 PUF domain R7-RGH.

(Values after article PMC8384837, “Expanding the binding specificity for RNA recognition by a PUF domain”.)
